Records with an inconclusive call do not appear. Active and inactive are the calls of the source. The call rests on the fitted dose curve; in most records, active means well fitted inhibition curve with a large enough effect; inconclusive means small, poorly fitted or top-dose-only effect; inactive means no such curve, though single readings can be large or run the other way.
Each compound was assayed against Retinal dehydrogenase 2 (Homo sapiens) (UniProt O94788) (assay: qHTS for Inhibitors of the Aldehyde Dehydrogenase Family (ALDH1A2) Confirmation screens (AID 2061314; further: nearly all actives have a fitted effect of over 65% in size; further: potency means the concentration at half of the fitted maximal effect; on activity, negative = inhibition: on the % scale 0 is the no-effect control and ±100 the full control effect)). Conditions: ALDH1A2 enzyme inhibition qHTS confirmation; series mostly up to 45.9 µM; activity, negative = inhibition: at the top concentration.
With `CCOc1ccc(-c2cc(C(=O)NC(C)c3ccccc3)c3ccccc3n2)cc1` (stereo unspecified) the “outcome” value was “inactive”. For `COc1ccccc1Cc1nc2ccccc2nc1SCC(=O)Nc1c(C)cccc1C`, the “activity, negative = inhibition” value was -19.1% (inactive). `COc1ccc(S(=O)(=O)c2c(C(=O)c3ccc(C)c(C)c3)cnc3ccc(C)cc23)cc1` was tested, and the “activity, negative = inhibition” value was -9.88% (inactive). For `CC(C)Oc1ccc(CNC(=O)C2CCCCN2S(=O)(=O)c2ccc(F)cc2)cc1` (stereo unspecified), the “outcome” value was “inactive”. In the case of `CN(C)C(=O)c1ccc(-c2cc[nH]c(=O)c2N)cc1`, the Potency is reported as 0.4 µM (active). In the case of `Cn1c(=O)n([C@H]2CCCN(C(=O)c3cccnc3)C2)c2ncccc21`, the “activity, negative = inhibition” value is reported as -8.73% (inactive). In the case of `CN(CC(=O)Nc1ccc(OC(F)(F)F)cc1)S(=O)(=O)c1ccc2c(c1)CCC(=O)N2`, the “activity, negative = inhibition” value is reported as -4.54% (inactive). In the case of `COc1cc(C(=O)NCC(c2ccco2)S(=O)(=O)c2ccccc2)cc(OC)c1OC` (stereo unspecified), the “outcome” value is reported as “inactive”. `COC(=O)CSc1ccc2nnc(CCNS(=O)(=O)c3ccccc3)n2n1` was tested, and the “activity, negative = inhibition” value was -2.36% (inactive). `O=C(NCCOc1ccccc1)[C@@H]1C[C@@H](c2ccc(F)cc2)N([S+](=O)([O-])c2ccccc2)C1` was tested, and the “activity, negative = inhibition” value was -9.76% (inactive). With `COc1ccc(OC)c(NC(=O)CSc2nnc3ccc4ccccc4n23)c1` the “activity, negative = inhibition” value was -14.7% (inactive). `CCCCOc1ccc(C(=O)N(Cc2ccc(N(C)C)cc2)Cc2ccco2)cc1` was tested, and the “activity, negative = inhibition” value was -49% (inactive). With `Nc1c(-c2ccncc2)cc[nH]c1=O` the Potency was 0.634 µM (active). In the case of `COc1ccc(N2CCN(C(=O)c3cc(NS(=O)(=O)c4ccc(F)cc4)ccn3)CC2)cc1`, the “activity, negative = inhibition” value is reported as -15.3% (inactive). In the case of `Cn1nc(C(=O)N2CCOCCNC(=O)CC2)c2ccccc21`, the “activity, negative = inhibition” value is reported as -13.3% (inactive). For `CCC(=O)N(C1CCOCC1)C1CCN(S(=O)(=O)c2ccc(C(F)(F)F)cc2)CC1`, the “outcome” value was “inactive”. For `CCOc1ccc(C(=O)Nc2ccc(NC(=O)c3ccccc3)cc2)cc1Br`, the “activity, negative = inhibition” value was -29.5% (inactive). For `Cc1noc(Nc2sc3c(c2-c2nc4ccccc4s2)CCNC3)n1`, the Potency was 25.2 µM (active). With `CCOc1ccccc1NC(=O)CN(C)S(=O)(=O)c1ccc(C(=O)N2CCOCC2)s1` the “activity, negative = inhibition” value was -2.89% (inactive). For `CCn1cc(C(=O)N(C)c2cc(C)ccc2C)c2cc(OC)c(OC)cc2c1=O`, the “activity, negative = inhibition” value was -30.1% (inactive). With `COc1ccc(S(=O)(=O)N2CCCCC2)cc1C(=O)Nc1cccc(C(F)(F)F)c1` the “activity, negative = inhibition” value was -27.6% (inactive). `Cc1ccc(S(=O)(=O)N2CCCC(Cn3cnc4cccnc43)C2)cc1C` (stereo unspecified) was tested, and the “activity, negative = inhibition” value was -6.76% (inactive). With `Nc1c(-c2ccccc2)cc[nH]c1=O` the Potency was 0.159 µM (active). `CCOC(=O)c1ccccc1NC(=O)c1cnc(N2CCOCC2)c2ccccc12` was tested, and the “activity, negative = inhibition” value was 4.38% (inactive). In the case of `CCN(C(=O)c1sc2nc3n(c(=O)c2c1C)CCCCC3)c1ccccc1F`, the “activity, negative = inhibition” value is reported as -11.9% (inactive). With `CC(C)Cn1c(=O)c(C(=O)NCc2cccs2)nc2cccnc21` the “activity, negative = inhibition” value was -19.6% (inactive). In the case of `O=C(CN(Cc1cccc2ccccc12)C1CC1)Nc1ccc(N2CCOCC2)cc1`, the Potency is reported as 11.3 µM (active). In the case of `CCN(CC)S(=O)(=O)c1ccc2c(c1)N(CC(=O)N1CCN(c3cccc(C(F)(F)F)c3)CC1)C(=O)CO2`, the “activity, negative = inhibition” value is reported as -100% (inactive). In the case of `COc1cccc(-c2ccc(C(=O)N3CCC(N[S+](=O)([O-])CCC(F)(F)F)CC3)cc2)c1`, the “outcome” value is reported as “inactive”. With `COc1ccc(CN(C)c2ccc(-c3nc(-c4ccccc4)no3)cc2[N+](=O)[O-])cc1` the “activity, negative = inhibition” value was -18.2% (inactive). In the case of `COc1ccccc1C(=O)Nc1cc(-c2cccc(Br)c2)nn1-c1ccccc1`, the “activity, negative = inhibition” value is reported as -27.6% (inactive). In the case of `COc1cncc(Nc2cnc3ccc(-c4ccc(F)cc4)nn23)c1`, the “activity, negative = inhibition” value is reported as -15.6% (inactive). With `COc1ccc(CC(=O)N2CCC3(CC2)CN([S+](=O)([O-])c2ccccc2)CCO3)cc1` the “activity, negative = inhibition” value was -0.823% (inactive). In the case of `O=C1COc2cc([S+](=O)([O-])Nc3ccc(Cl)c(Cl)c3)c(Cl)cc2N1`, the Potency is reported as 14.2 µM (active). In the case of `COc1ccc(-c2nc(CNS(=O)(=O)c3cccc(F)c3)cs2)cc1`, the Potency is reported as 5.76 µM (active). With `CC(=O)c1ccc(NC(=O)CCc2c(C)nn(-c3ccc4nnc(C)n4n3)c2C)cc1` the “activity, negative = inhibition” value was -2.27% (inactive). In the case of `Cc1cccc(-c2nc3c(cnn3-c3ccccc3)c(=O)n2-c2ccc(Cl)cc2)c1`, the “activity, negative = inhibition” value is reported as 1.22% (inactive). With `Cn1cc(S(=O)(=O)N2CCCCC2)cc1C(=O)Nc1ccc(OC(F)(F)F)cc1` the “activity, negative = inhibition” value was -21% (inactive). With `COCCNC(=O)CNC(=O)c1ccc(-c2cccc(C(F)(F)F)c2)cc1` the “outcome” value was “inactive”. With `COc1ccccc1C(=O)Nc1ccc(-c2cc(C(F)(F)F)nn2-c2ccccc2)cc1` the “activity, negative = inhibition” value was 1.15% (inactive).

Each compound was assayed against Retinaldehyde dehydrogenase 3 (Homo sapiens) (UniProt P47895) (assay: qHTS for Inhibitors of the Aldehyde Dehydrogenase Family (ALDH1A3) Primary screen (AID 2061315;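 further: plate controls were DMSO vehicle for no effect and reference inhibitor for full effect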)). Conditions: ALDH inhibition qHTS; series mostly up to 56 µM; activity change, negative = inhibition: at the top concentration.
`CN(C)C(=O)c1ccc(-c2cc[nH]c(=O)c2N)cc1` was tested, and the “activity change, negative = inhibition” value was -5.17% (inactive). For `Nc1c(-c2ccncc2)cc[nH]c1=O`, the “activity change, negative = inhibition” value was 0.033% (inactive). For `Cc1noc(Nc2sc3c(c2-c2nc4ccccc4s2)CCNC3)n1`, the “activity change, negative = inhibition” value was -7.02% (inactive). With `Nc1c(-c2ccccc2)cc[nH]c1=O` the “activity change, negative = inhibition” value was -3.86% (inactive). For `O=C(CN(Cc1cccc2ccccc12)C1CC1)Nc1ccc(N2CCOCC2)cc1`, the “activity change, negative = inhibition” value was -14.3% (inactive). With `O=C1COc2cc([S+](=O)([O-])Nc3ccc(Cl)c(Cl)c3)c(Cl)cc2N1` the “activity change, negative = inhibition” value was -0.871% (inactive).

Reference: PubChem BioAssay (NCATS)
